Data on 39 molecules can be found in PubChem BioAssay (NCI).

Several values for one entry are separate records, joined by “and”; a condition that tells them apart may be missing. Equal values may be shown once. About 83,000 compounds went through this panel and 20% of them were active in at least one assay; those are over-represented in the sample as a whole.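 Single-dose data. Exposure time 48 hours. Values below 10 considered active.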 Unmarked numbers belong to inactive results. Activity calls are given as the source filed them.

This assay relates to MDA-MB-468 breast. The assay can be described thus: NCI-60 one-dose screen, 48 h (100 = growth as untreated, 0 = no growth, -100 = all killed). To be noted: 10 µM unless noted.
With `CCOC(=O)c1ccc2c(c1)nc(/C=C/c1ccc(Cl)cc1)n2-c1cc(C(C)(C)C)[nH]n1`, the growth is 58.8%.

Consider `CN1CCN(CCCCCC(=O)Nc2nc(-c3cccc(NS(=O)(=O)c4cccc5c(N(C)C)cccc45)c3)cs2)CC1`, for which the growth is 74%.

Take `N[C@H](C(=O)O)[C@@H]1CC(Cl)=NO1`: the growth was 29.4% [20 µM].

As to `CCc1ccc(Oc2c(-c3ccc(OCc4ccc(Cl)cc4)cc3O)n[nH]c2C(F)(F)F)cc1`, the growth is 13.1%.

As for `Cc1sc(NC(=O)c2ccc(C(C)(C)C)cc2)c(C(=O)O)c1C`, the growth was 80%.

For the molecule `COc1cc(Br)c(-c2nc(-c3ccccc3)c(-c3ccccc3)n2Cc2ccccc2)cc1OC`, the growth was 54%.

Take `O=C1Nc2ccc(C(=O)O)c(O)c2C1=O`: the growth was 108%.

Consider `N#Cc1c(C(F)(F)F)cc(Nc2ccc3nc(NCCN4CCCC4)oc3c2)n2c1nc1ccccc12`, for which the growth is 34.1%.

On to `O=[N+]([O-])c1ccc(NS(=O)(=O)c2cc(Cl)ccc2Cl)c2ccccc12`, for which the growth was 23.6%.

As for `Nc1nonc1-c1nc2ccccc2n1Cc1ccc(F)cc1`, the growth is 23.6%.

Turning to `CCOC(=O)C1=C(C)Nc2nc3ccccc3n2C1c1cccc(Br)c1` (centres undefined), the growth is 54.2%.

Regarding `Cc1cc(C)cc(CCCCCCCCCCCCCCCCCC(=O)O)c1`, the growth was 106%.

For the molecule `Nc1ccc(C(=O)c2ccc(N)c(Br)c2)cc1Br`, the growth is -0.913% (active).

As to `Cc1cc(C(=O)Nc2cc(Oc3ccc4nc(NC(=O)C5CC5)cn4n3)ccc2C)n(C)n1`, the growth was 21%.

For the molecule `COc1c(N2CC3CCCNC3C2)c(F)cc2c(=O)c(C(=O)N/N=C/c3ccc(N(C)C)cc3)cn(C3CC3)c12` (centres undefined), the growth was 79%.

As to `N=C(N)c1ccc(-c2ccc(-c3ccco3)o2)cc1`, the growth is 22.9%.

Take `COc1ccc(NC(=O)CSc2nc3ccccc3c(=O)n2-c2ccccc2C(F)(F)F)c(OC)c1OC`: the growth is 93.2%.

Regarding `O=C(Nc1cccc(Cl)c1)Nc1cc2ncncc2cc1OCc1cccc(F)c1`, the growth was -2.43% (active).

Consider `CCCC[N+](CCCC)=c1ccc2nc3c(C)cc(N(CC)CC)cc3sc-2c1`, for which the growth is -45.9% (active).

Regarding `COc1cc(CCC[P+](c2ccccc2)(c2ccccc2)c2ccccc2)c(OC)c(OC)c1OC`, the growth was 30.3%.

For the molecule `OC1COC(OCc2ccccc2)C(O)C1O` (centres undefined), the growth was 94.8%.

`COc1ccccc1CNCCCN1C(=O)c2ccc3c4c(ccc(c24)C1=O)C(=O)N(CCCNCCCCNCCCCN)C3=O`: the growth was -47% (active).

As to `O=C(O)COc1ccc(-c2cssc2=S)cc1`, the growth was 99.5%.

Take `CCOc1ccc(-n2nc(C(=O)Nc3ccccc3)nc2-c2cc(OC)c(OC)c(OC)c2)cc1`: the growth is 42.5%.

For `CCN1CCN(C(=O)[C@@]2(C)CC[C@]3(C)CC[C@]4(C)C(=CC(=O)[C@@H]5[C@@]6(C)CC[C@H](OCCC#N)C(C)(C)[C@@H]6CC[C@]54C)[C@@H]3C2)CC1`, the growth is 90.9%.

With `O=C1C(c2c[nH]c3ccccc23)=C(c2coc3cc(Br)ccc23)C(=O)N1O`, the growth was 91.6%.

Regarding `CN(C)CCCOc1ccccc1NC1=C(Cl)C(=O)C(Nc2ccccc2OCCCN(C)C)=C(Cl)C1=O`, the growth was -60.6% (active).

For `O=c1nc(Nc2cccc(Cl)c2)oc2cc(Cl)oc(=O)c12`, the growth was 75.1%.

As to `COc1cc2c(c(OC)c1OC)-c1ccc(OC)c(=O)cc1[C@@H](NC(C)=O)CC2`, the growth is -8.64% (active) and -2.19% (active).

For `CCOC(=O)c1nnn(-c2ccccc2)c1C1=CN(C)CCC1`, the growth was 120%.

In the case of `C/C(=N\NC(=O)/C=C/CC(=O)O)c1nnn(-c2ccc([N+](=O)[O-])cc2)c1C`, the growth is 99.8%.

As for `O=C1c2c(c3c4cccnc4[nH]c3c3ccc4ccccc4c23)C(=O)N1O`, the growth is 45.5%.

As to `O=C(CN1C(=O)NC2NC(=O)NC21)N/N=C/c1ccccc1[N+](=O)[O-]` (centres undefined), the growth is 98.5%.

In the case of `Cc1ccc2nc(NC(=O)CSc3nc(Cl)c(C#N)c(-c4ccccc4)n3)sc2c1`, the growth was 87.5%.

For `COc1cc(OC)c(/C=C/C(=O)c2c(OC)cccc2OC)c(OC)c1`, the growth is -15.6% (active).

On to `O=C(Nc1ccc(-n2cc(-c3ccncc3)c(-c3ccc(O)c(Cl)c3)n2)cc1)c1ccc(Cl)c(Cl)c1`, for which the growth is 39.9%.

Turning to `CC(C)n1cnc2c(=S)nc[nH]c21`, the growth is 104%.

Take `COc1ccc(/C=C/C(c2cc(OC)c(OC)c(OC)c2)n2cncn2)cc1` (centres undefined): the growth is 40.9%.

On to `CC1=NN(c2ccc(S(=O)(=O)O)cc2Cl)C(=O)C1`, for which the growth is 107%.
